Rows were chosen to be rich in hits. Some 9.2% of all compounds tested hit in one or more screens of this group.
FLuc counter: qHTS profiling assay for firefly luciferase inhibitor/activator using purifed enzyme and Km concentrations of substrates (counterscreen for miR-21 project). Luciferin 4-monooxygenase (Photinus pyralis), P08659. purified FLuc, Km substrates, luminescence inhibition. Potency, µM (highest dose often 57.5 µM), usual class: inhibitors. 6.9% of 360,000 active; also: nearly all actives have a fitted effect of over 55% in size
Target sequence (P08659 whole entry, looked up): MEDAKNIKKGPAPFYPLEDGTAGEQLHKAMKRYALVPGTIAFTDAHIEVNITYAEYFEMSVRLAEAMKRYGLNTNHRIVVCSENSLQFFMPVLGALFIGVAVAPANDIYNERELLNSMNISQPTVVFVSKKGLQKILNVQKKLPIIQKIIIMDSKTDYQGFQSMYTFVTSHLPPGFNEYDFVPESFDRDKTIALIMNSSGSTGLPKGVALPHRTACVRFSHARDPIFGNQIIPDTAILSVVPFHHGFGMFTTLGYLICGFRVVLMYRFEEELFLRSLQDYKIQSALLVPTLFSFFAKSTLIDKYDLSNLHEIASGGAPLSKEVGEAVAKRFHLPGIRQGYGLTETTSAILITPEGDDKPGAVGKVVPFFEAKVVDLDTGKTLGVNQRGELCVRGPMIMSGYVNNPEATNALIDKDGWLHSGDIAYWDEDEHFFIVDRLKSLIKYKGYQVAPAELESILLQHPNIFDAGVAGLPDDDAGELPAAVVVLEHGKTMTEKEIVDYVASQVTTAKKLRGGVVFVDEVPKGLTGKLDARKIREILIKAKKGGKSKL
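Purified P. pyralis luciferase, 10 nM final, with Km-level 10 uM D-luciferin and 10 uM ATP in 50 mM Tris acetate pH 7.5, 10 mM Mg acetate, 0.01% Tween-20, 0.05% BSA; 6-point qHTS titration about 60 µM downward; luminescence read.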
Rab9 promoter act: qHTS Assay for Rab9 Promoter Activators; Huh7 Rab9 promoter-luciferase reporter, luminescence, 24 h; Potency, µM (highest dose often 9.22 µM), actives largely listed as activators; 2.8% of 320,000 active; also: nearly all actives have a fitted effect of over 60% in size
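Measured in stably transfected Huh7 cells bearing a Rab9 promoter–luciferase construct: 24 h compound treatment at 37 °C, followed by luminescence detection.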
ELG1 genotoxic: qHTS screen for small molecules that induce genotoxicity in human embryonic kidney (HEK293T) cells expressing luciferase-tagged ELG1; HEK293T ELG1-luciferase reporter, luminescence, 16 h; 1.3% of 330,000 active; Potency, µM (top dose mostly 46 µM), usual class: activators; AID 504466, 2011; also: nearly all actives have a fitted effect of over 60% in size
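ELG1-luciferase HEK293T cells, 2,000/well; compound pinned in; 16 hr, 37 °C, 5% CO2; ONE-Glo, 30 min RT; luminescence on CCD imager.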
ELG1 DNA repair: qHTS screen for small molecules that inhibit ELG1-dependent DNA repair in human embryonic kidney (HEK293T) cells expressing luciferase-tagged ELG1 | Potency, µM (doses to about 46.1 µM), hits mostly inhibitors | 2.3% of 330,000 active | HEK293T ELG1-luciferase reporter, luminescence, 16 h; DNA damage induced by 5-fluorouridine; also: nearly all actives have a fitted effect of over 55% in size
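Step one: seed 2,000 cells per well. Step two: pin-transfer compound or DMSO alongside 5-fluorouridine. Step three: incubate 16 hr, 37 °C, 5% CO2. Step four: add ONE-Glo, wait 30 min, read luminescence.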
NPC1 prom act: qHTS Assay for NPC1 Promoter Activators. 2.4% of 320,000 active. Potency, µM (doses to about 9.22 µM), hits mostly activators. Huh7 NPC1 promoter luciferase reporter, 24 h. AID 485313, 2010; also: nearly all actives have a fitted effect of over 60% in size
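Compounds in DMSO were transferred onto Huh7 NPC1-luciferase reporter cells pre-incubated 2 h; after 24 h at 37 °C, Amplite reagent was dispensed and luminescence recorded 10 min later.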
SMN2 splice up: qHTS Assay for Enhancers of SMN2 Splice Variant Expression; HEK293 SMN2-luciferase splicing reporter, luminescence, 30-36 h; 2.8% of 210,000 active; Potency, µM (top dose mostly 46.1 µM), most hits filed as activators; also: nearly all actives have a fitted effect of over 55% in size
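HEK293 cells carry an SMN2 […]–luciferase reporter in which exon 7 inclusion puts luciferase in frame. Cells were plated 10-12 h before compound addition, then incubated 30-36 h at 37C. ONE-Glo luminescence was read; sodium butyrate at 4.5 mM final served as control.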
A number is an active result; . = inactive; ? = inconclusive; / = no result given; [ ] = another dose, or the depositor's remark. Calls follow the shape of the dose curve; as a rule, active = well fitted curve in the direction sought with a large enough effect; inconclusive = small, poorly fitted or top-dose-only effect, or another doubt; inactive = no such curve, though single readings can be large; an effect the other way counts as inactive or inconclusive.

SMILES	FLuc counter	Rab9 promoter act	ELG1 genotoxic	ELG1 DNA repair	NPC1 prom act	SMN2 splice up
N/C(=N\OC(=O)CCC1CCCC1)c1ccncc1	13.5µM	.[1.84 µM]	.	?	.	.
C[C@H](Cc1ccccc1)Nc1ncnc2c1ncn2[C@@H]1O[C@H](CO)[C@@H](O)[C@H]1O	.	.	13µM	?	.	.
N#Cc1c(/N=C/c2ccco2)sc2c1CCCCC2	0.169µM	3.55µM	?	?	0.794µM	.
COc1cc(-c2nnc(SCC(=O)NCc3ccccc3Cl)o2)cc(OC)c1OC	.	/	/	/	/	/
Oc1[nH]c2ccccc2c1C=Nc1ccc2c(c1)OCO2	7.6µM	1.8µM	?	?	2µM	0.89µM
O=c1/c(=C\c2cc([N+](=O)[O-])cc([N+](=O)[O-])c2O)sc2nc3ccccc3n12	9.53µM	.	.	.	.	.
Cc1nn(-c2ccccc2)c(N)c1N=Nc1ccc(Cl)cc1	8.5µM	2µM	?	?	2.5µM	22µM
CCN(CC)C(=O)c1cc2c(=O)c3cc(Cl)ccc3oc2nc1C	?	.[1.84 µM]	.	.	.	.
OC(c1cccs1)(c1cccs1)C1C[N+]2(CF)CCC1CC2 (stereo not drawn)	.	.	.	.	.	.
CC1(C)Cc2ccccc2C(NN=C2CCCC2)=N1	?	.	.	.	.	.
CCOc1ccc(C(=O)Nc2cccc(C(=O)O)c2)cc1Cl	0.24µM	?	.	?	?	0.56µM
Cc1cc(NC(=O)c2nn(C)c(C)c2Br)no1	?	2.8µM	?	?	?	/
Cc1ccc(C(c2sc3nc(-c4ccco4)nn3c2O)N2CCOCC2)cc1 (stereo not drawn)	.	/	/	/	/	/
CCOc1ccc(CCNC(=O)CCCc2nnc3n(CCCOC)c(=O)c4sccc4n23)cc1	.	/	/	/	/	/
COc1cc2nncc(SCc3ccc(Cl)c(Cl)c3)c2cc1OC	/	/	/	/	/	.[9.22 µM]
Oc1cc(-c2ccc(N3CCCCC3)nc2)cc2cccnc12	?	.	18µM	?	.	/
CC(C)NC(=O)N(C)C[C@H]1Oc2ccc(NC(=O)C3CCCCC3)cc2C(=O)N([C@H](C)CO)C[C@@H]1C	/	/	.	?	/	/
CSCC[C@H](NC(=O)c1cccc(S(=O)(=O)N2CCCCC2)c1)c1nc2ccccc2[nH]1	/	/	.	?	/	/
COc1ccc(C(=O)Nc2cccc(OCc3cc(=O)n4c5c(sc4n3)CCCC5)c2)cc1OC	2.39µM	/	/	/	/	.
N#Cc1ccsc1NC(=O)c1cccc(-n2cnnn2)c1	?	.	.	.	.	/
Fc1ccc(-n2nnc(-c3cccnc3Cl)n2)cc1	2.4µM	0.35µM	5.8µM	?	1.6µM	/
COc1ccc(/C(N)=N/OC(=O)CCC2CCCC2)cc1	.	.	.	.	.	/
COc1ccc(CNC(=O)C2CCN(S(=O)(=O)c3ccc4c(c3)N(C(C)=O)CCO4)CC2)cc1	.	.	.	.	.	/
Cc1cccc(OCc2nnc(-c3ccccc3)o2)c1	?	/	/	/	/	.
COc1ccc(-c2nc(CN3CCN(C(=O)c4ccco4)CC3)c(C)o2)c(OC)c1C	.	.	.	12µM	.	/
SMILES	FLuc counter	Rab9 promoter act	ELG1 genotoxic	ELG1 DNA repair	NPC1 prom act	SMN2 splice up
CCOC(=O)N1CCN(C(=O)CSc2nc3c([nH]c4ccccc43)c(=O)n2CCOC)CC1	.	.	.	7.3µM	.	/
COc1cccc(/C=N/n2cnc3ccccc32)c1OC	4.8µM	2.2µM	2.6µM	?	2.5µM	?
CCNc1nc(NCC)n2c(SCC(=O)Nc3ccc(C(F)(F)F)cc3[N+](=O)[O-])nnc2n1	.	.	.	.	.	.
COc1cccc(C(=O)OCc2ccccc2C#N)c1O	?	.	?	?	.	.
CCN(CC)CCN1C(=O)c2ccccc2NC1c1ccc(F)cc1 (stereo not drawn)	.	.	.	.	.	.
CC(=O)c1ccc(NC(=O)/C(Cl)=C/c2ccccc2)cc1	0.953µM	3.98µM	8.2µM	?	3.55µM	?
COc1ccc(OC)c2c(N3CCN(C)CC3)cc(C(F)(F)F)nc12	.	.	.	.	.	.
O=C(Nc1cccc([N+](=O)[O-])c1)ONC1=NCCCCC1	15.1µM	.	.	.	.	/
O=C(NNC(=O)c1ccccc1Cl)c1csc(N2CCOCC2)n1	?	.	.	?	.	/
CCOC(=O)c1sc(NC(=O)c2ccco2)nc1C	11µM	?	?	?	.	.
Cc1ccc(-c2cnc3cc(C)nn3c2)cc1	2.1µM	0.45µM	.	?	0.71µM	13µM
COc1ccc(-c2cc(=O)c3c(O)c(OC)c(OC)c(OC)c3o2)cc1	/	/	/	/	/	.
C=CCSc1nn2c(=O)c3ccccc3nc2s1	13.5µM	3.16µM	?	?	2.51µM	?
CCc1cccc(CC)c1NC(=O)CCCSc1nc2ccccc2s1	.	.	.	?	.	/
Cc1ccc(-n2c(C)cc(-c3csc(N)n3)c2C)cc1	10.7µM	.	.	.	.	.
Cc1ccc(NC(=O)c2snc3ccc(Cl)cc23)cc1C	12µM	?	.	?	.	11.2µM
O=C(CCc1nc2ccccc2s1)Nc1ccccc1	?	.	.	.	.	.
COc1ccc(-c2cc(C(F)(F)F)nc(SCCC(=O)Nc3cccc(O)c3)n2)cc1	.	/	/	/	/	.
Cc1nnc(SCC(=O)Nc2ccccc2)c2ccccc12	17µM	.	.	.	.	/
Cc1oc(C(C)(C)C)cc1C(=O)Nc1ccc2c(c1)OCCO2	12µM	/	/	/	/	.
O=c1c2ccc([N+](=O)[O-])cc2ncn1CCOc1ccc(Cl)cc1	.	.	.	?	.	.
CCn1c(SCC(=O)c2ccccc2)nnc1-c1cccs1	9.53µM	?	?	?	?	.
Cc1ccc(N=Nc2ccc(O)c(/C=N\NC(=O)c3ccc(N)cc3)c2)cc1C	?	2.8µM	?	.	1.4µM	.
O=C1OCCC1Sc1nnc(-c2ccc(Br)cc2)o1 (stereo not drawn)	6.01µM	.	.	.	.	.
N#CCSc1ccccc1NC(=O)COc1ccc(-c2nnco2)cc1	.	.	.	?	.	/
SMILES	FLuc counter	Rab9 promoter act	ELG1 genotoxic	ELG1 DNA repair	NPC1 prom act	SMN2 splice up
COc1ccc2c(c1)[nH]c1c(=O)n(Cc3ccccn3)cnc12	?	.	.	?	.	.
O=[N+]([O-])c1cccc(-c2ccc(/C=N/Nc3nc(N4CCCCC4)nc(N4CCCCC4)n3)o2)c1	.	.	.	?	.	.
CCCCN(CCCNC(=O)CN1N=C(c2ccccc2)CCC1=O)c1ccccc1	.	/	/	/	/	/
N#CCCN1CCCc2cc(N=Nc3ccc(C(F)(F)F)cc3)ccc21	13.5µM	?	.	?	?	/
C=Cn1cc[n+](CC(=O)c2ccc(OC)cc2)c1	.	.	.	.	.	/
CCCOC(=O)Nc1nc2ccccc2o1	13µM	2.5µM	?	?	2.2µM	?
